ELG1 genotoxic – qHTS screen for small molecules that induce genotoxicity in human embryonic kidney (HEK293T) cells expressing luciferase-tagged ELG1; HEK293T ELG1-luciferase reporter, luminescence, 16 h; Potency, µM (doses to about 46 µM), for the others: top-dose activity change, positive = activation, most hits filed as activators; hit rate 1.3% among 330,000; further: % of control where 0% means no effect; nearly all actives have a fitted effect of over 60% in size
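HEK293T cells expressing luciferase-tagged ELG1 were exposed to compound or DMSO vehicle for 16 hr at 37 °C and 5% CO2. Luciferase activity was then measured with ONE-Glo after 30 min at room temperature.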
Rab9 promoter act – qHTS Assay for Rab9 Promoter Activators; Huh7 Rab9 promoter-luciferase reporter, luminescence, 24 h; hit rate 2.8% among 320,000; Potency, µM (titrated, usually from 9.22 µM), for inactives: at the highest dose activation, negative = inhibition, actives largely listed as activators; further: % of control where 0% means no effect; nearly all actives have a fitted effect of over 60% in size
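Steps: seed 1500 Huh7 Rab9-luc cells per well, rest 2 h at 37 °C; add compound in DMSO; incubate 24 h; add luciferase reagent, 10 min ambient; read luminescence.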
ELG1 DNA repair – qHTS screen for small molecules that inhibit ELG1-dependent DNA repair in human embryonic kidney (HEK293T) cells expressing luciferase-tagged ELG1. HEK293T ELG1-luciferase reporter, luminescence, 16 h; DNA damage induced by 5-fluorouridine. Potency, µM (doses to about 46.1 µM), inactives show at the top dose activity change, negative = inhibition, hits mostly inhibitors. hit rate 2.3% among 330,000; further: on the % scale 0 is the no-effect control and ±100 the full control effect; nearly all actives have a fitted effect of over 55% in size
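Overnight (16 hr) co-exposure of 2,000 cells/well to 5-fluorouridine and compound at 37 °C preceded detection. Luciferase was quantified via ONE-Glo luminescence; loss of signal denotes inhibition.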
FLuc counter – qHTS profiling assay for firefly luciferase inhibitor/activator using purifed enzyme and Km concentrations of substrates (counterscreen for miR-21 project); purified FLuc, Km substrates, luminescence inhibition; Potency, µM (highest dose often 57.5 µM), for inactives: at the highest dose activity change, negative = inhibition, most hits filed as inhibitors; hit rate 6.9% among 360,000; AID 588342, 2011;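 further: plate controls were vehicle for no effect and reference inhibitor for full effect; nearly all actives have a fitted effect of over 55% in size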
Target sequence (P08659 whole entry, looked up): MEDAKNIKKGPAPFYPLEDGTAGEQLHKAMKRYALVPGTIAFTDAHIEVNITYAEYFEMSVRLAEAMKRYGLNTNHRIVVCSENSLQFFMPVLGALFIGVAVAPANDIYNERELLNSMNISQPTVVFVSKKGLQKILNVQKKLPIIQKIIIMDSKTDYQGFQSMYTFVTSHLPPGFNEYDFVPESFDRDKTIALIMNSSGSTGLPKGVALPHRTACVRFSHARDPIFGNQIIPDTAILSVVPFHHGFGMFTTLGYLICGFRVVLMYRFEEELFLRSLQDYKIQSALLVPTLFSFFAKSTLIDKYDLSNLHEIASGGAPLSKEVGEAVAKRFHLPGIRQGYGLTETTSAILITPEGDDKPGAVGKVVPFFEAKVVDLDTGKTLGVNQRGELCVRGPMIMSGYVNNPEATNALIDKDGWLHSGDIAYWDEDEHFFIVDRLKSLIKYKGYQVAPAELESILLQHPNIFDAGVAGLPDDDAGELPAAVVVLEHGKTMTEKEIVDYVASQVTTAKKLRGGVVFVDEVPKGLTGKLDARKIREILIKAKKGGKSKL
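Purified P. pyralis luciferase (10nM final) with 10uM D-luciferin and 10uM ATP (Km levels) in 50mM Tris acetate pH 7.5, 10mM Mg acetate, 0.01% Tween-20, 0.05% BSA; qHTS 6-point titration, ~60 µM downward; luminescence read.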
SMN2 splice enh – qHTS Assay for Enhancers of SMN2 Splice Variant Expression; HEK293 SMN2-luciferase splicing reporter, luminescence, 30-36 h; Potency, µM (top dose mostly 46.1 µM), inactives show at the top dose activity change, positive = activation, hits mostly activators; hit rate 2.8% among 210,000; AID 1458, 2008; further: % of control where 0% means no effect; nearly all actives have a fitted effect of over 55% in size
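HEK293 cells carry an SMN2 minigene-luciferase reporter in which exon 7 inclusion puts luciferase in frame. Cells were seeded at 2000 cells/well, attached for 10-12 hours, then exposed to compounds for 30-36 hours at 37C before ONE-Glo luminescence.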
NPC1 prom act – qHTS Assay for NPC1 Promoter Activators | Huh7 NPC1 promoter luciferase reporter, 24 h | Potency, µM (titrated, usually from 9.22 µM), for inactives: at the top dose activation, most hits filed as activators | hit rate 2.4% among 320,000; further: % of control where 0% means no effect; nearly all actives have a fitted effect of over 60% in size
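Stably transfected Huh7 (NPC1 promoter→luciferase), 1500 cells/well in Opti-MEM + 10% FBS, 2 h settle, then compound 24 h at 37 °C. Luminescence after 10 min with Amplite reagent.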
Starred values were filed as active, the others as inactive; u = inconclusive; x = not tested or not shown; [ ] = remark or other dose. Hits are enriched below; roughly 9.3% of the tested compounds scored in any of these assays. The call rests on the fitted dose curve; in most records, active means well fitted curve in the direction sought with a large enough effect; inconclusive means small, poorly fitted or top-dose-only effect, or another doubt; inactive means no such curve, though single readings can be large; an effect the other way counts as inactive or inconclusive. Potency means the concentration at half of the fitted maximal effect.

SMILES | ELG1 genotoxic | Rab9 promoter act | ELG1 DNA repair | FLuc counter | SMN2 splice enh | NPC1 prom act
CCOC(=O)Cc1csc(NC(=O)c2ccc(C)o2)n1 | u | 11% | 29% | -13% | -6% | 3%
CCS(=O)(=O)Nc1cccc(-c2nc3cccnc3s2)c1C | u | 28% | u | u | -44% | 27%
COc1cc2c(cc1NC(=O)CSc1nnnn1-c1ccccc1)oc1ccccc12 | 12% | -5% | -5% | -1% | -11% | -1%
COc1ccc(N=c2oc3cc(O)ccc3cc2C(=O)Nc2ccccn2)cc1OC | -1% | 3% | 4.1µM* | u | -6% | 3%
COc1ccc(/C=C/C(=O)Nc2ccccc2C(=O)O)cc1OC | u | 0.89µM* | u | 0.15µM* | -26% | 1.4µM*
CCOc1ccc(-c2cccc(NC(=O)COc3ccccc3)c2)nn1 | -1% | 3% | 11% | 15µM* | x | -1%
CCCCCc1ccc(-c2nnc(N)s2)cc1 | u | u | u | 21µM* | x | 23%
COc1ccc(NC(=O)c2oc3ccccc3c2NC(=O)c2cc(OC)c(OC)c(OC)c2)cc1 | x | x | x | -1% | -2% | x
COc1ccccc1N1CCN(c2ncnc3c2oc2ccccc23)CC1 | u | -20% | u | 27µM* | x | -24%
CC(=O)Nc1ccc(-c2cn3c(n2)SCC3)cc1 | u | 2.8µM* | u | u | x | u
Cc1cc(C)n(C(C)Sc2ccccc2)n1 (stereo unspecified) | 3% | -5% | 3% | 0% | x | -3%
O=C(NCc1ccccn1)c1ccc2c(=O)n3nc(Nc4ccccc4)sc3nc2c1 | 2% | -1% | u | -9% | x | -3%
COc1ccc(CNC(=O)C(=O)NCC(c2ccco2)S(=O)(=O)c2ccc(Cl)cc2)cc1 (stereo unspecified) | x | x | x | -2% | x | x
Cc1c(C(=O)N2CCN(c3ccccc3)CC2)sc2ncnc(N3CCN(c4ccccn4)CC3)c12 | -28% | 2% | 0% | -1% | x | -3%
Cc1ccc(NC(=O)CSc2nc(N)c3cc4c(nc3n2)CCCC4)cc1 | 1% | 15% | 9% | 2.1µM* | 4% | 17%
CCc1onc(C)c1C(=O)Nc1ccc2c(c1)OCO2 | 1% | -6% | 15% | 2% | x | -1%
COc1ccc(-c2nc(CSCC(=O)N3CCN(c4cccc(C)c4)C(C)C3)c(C)o2)cc1OC (stereo unspecified) | -19% | -1% | 15µM* | 10% | -115% | -2%
COc1ccc(CSc2nnc(SCc3ccc([N+](=O)[O-])cc3)s2)cc1 | 1% | -2% | -7% | -2% | -21% | 2%
O=C1C2=C(Nc3ccccc3SC2c2ccc(C(F)(F)F)cc2)c2ccccc21 (stereo unspecified) | x | x | x | 3% | -74% | x
NC(=O)C1CCCN1 (stereo unspecified) | -1% | 5% | -1% | 1% | 6% | -4%
Cc1c(/C=N/NC(=O)c2ccccc2O)c2ccccn2c1C(=O)c1ccc(F)cc1 | -17% | 7% | 23µM* | 13µM* | -103% | -1%
COc1cc2oc3ccccc3c(=O)c2cc1OC | u | 5% | u | u | x | u
COc1ccccc1C1CC(c2ccccc2)=NN1S(=O)(=O)c1ccccc1 (stereo unspecified) | -9% | -4% | 23µM* | -1% | x | 1%
O=C(Cc1ccccc1)Nc1cccc(-c2nnc(-c3ccco3)o2)c1 | 0% | 5% | u | -17% | 7% | 0%
CCOC(=O)c1c(CN2CCOCC2)oc2ccc(OC(C)=O)cc12 | -1% | -4% | -14% | 0% | x | -2%
SMILES | ELG1 genotoxic | Rab9 promoter act | ELG1 DNA repair | FLuc counter | SMN2 splice enh | NPC1 prom act
O=C(Nc1cccc(C(F)(F)F)c1)C(SCCO)c1ccccc1 (stereo unspecified) | -1% | -4% | 0% | 4% | 0% | -3%
S=C(Nc1ccc(Cl)cc1)NC1CCCCC1 | -4% | 19% | 35% | 15µM* | x | 29%
Fc1ccccc1N=C1NN=C(c2ccccc2)CS1 | u | u | u | 13µM* | 13µM* | 2.5µM*
CC1CCC(NC(=O)CNC(=O)c2cccs2)CC1 (stereo unspecified) | u | 4µM* | u | u | x | u
CC(C(=O)O)N1C(=O)/C(=C/C=C/c2ccco2)SC1=S (stereo unspecified) | 0% | 1% | -2% | 17µM* | -9% | 8%
CCCNC(=S)NNC(=O)c1cc(-c2cccnc2)nc2ccccc12 | -2% | -9% | 17% | 19µM* | x | -1%
CCN(c1ccc(NC(=O)COC(=O)c2cccs2)cc1)C(C)C | 0% | 13% | u | 8.5µM* | u | -1%
O/C(=C\c1nc2ccccc2nc1/C=C(\O)c1ccccc1)c1ccccc1 | -7% | 4.5µM* | u | 1.1µM* | u | 3.2µM*
CC(=O)Nc1ccc(Nc2cc(C)nc3c(-c4ccc(Cl)cc4)c(C)nn23)cc1 | 0% | -6% | -15% | 0% | -29% | -7%
CN(Cc1cn(-c2ccccc2)nc1-c1ccc(F)cc1)C(=O)CCC(=O)O | 4% | -3% | u | 12µM* | 14% | -2%
O=c1c2ccccc2nc2oc3ccccc3n12 | 10µM* | 1.6µM* | u | 7.6µM* | x | 1.6µM*
CC(=O)c1ccc(S(=O)(=O)Nc2cccc(-c3ccc(N4CCCCCC4)nn3)c2)cc1 | x | x | x | 4.8µM* | x | x
O=c1c2cc(F)ccc2sn1-c1ccccc1 | -2% | 1% | u | u | x | 12%
Cc1cc(C(=O)COC(=O)CN(C)S(=O)(=O)c2ccc(Cl)cc2)c(C)n1CC1CCCO1 (stereo unspecified) | 1% | 1% | 1% | 19µM* | -7% | 9%
CCN=c1scc(-c2ccccc2)n1/N=C/c1ccccn1 | u | 0.56µM* | u | 0.6µM* | 14µM* | 0.35µM*
O=C(Nc1ccc(S(=O)(=O)N2CCCC2)cc1)c1ccc([N+](=O)[O-])cc1 | -6% | -3% | 9.2µM* | 0% | x | 0%
O=C(CSc1ccccn1)N1CCc2ccccc21 | u | 1.1µM* | u | 11µM* | 11µM* | 2.5µM*
CCOC(=O)c1cc2c(=O)n3ccccc3nc2n(CCCOC)c1=NC(C)=O | 2% | 0% | -18% | 0% | 3% | 1%
Nc1[nH]n(-c2ccccc2)c(=O)c1N=Nc1ccccc1[N+](=O)[O-] | 3.2µM* | 0.56µM* | u | u | u | 2µM*
OCc1nc2ccccc2n1CCCOc1ccccc1 | u | u | u | 11µM* | 11µM* | u
O=C(Nc1nncs1)c1ccc2c(c1)OCO2 | u | 30% | u | 15µM* | x | 23%
C[C@@H](C(=O)NCc1c(F)cccc1Cl)N1C(=O)N2CCc3c([nH]c4ccccc34)[C@@]2(C)C1=O | -2% | -10% | u | 6% | x | 1%
CCOc1cc(-c2ccc(OC(=O)c3ccccc3Cl)c(OC)c2)cc(=O)c2c(C)oc(C)c12 | x | x | x | -10% | x | x

Screening results as filed in PubChem.
